HEK293 viab: reduces viability of HEK-293 SNCA reporter cells; Potency, µM (titrated, usually from 57.1 µM), actives largely listed as cytotoxic; actives 0.12% (n = 150,000); HEK-293-SNCA-luc viability, GF-AFC fluorescence, 24 h; AID 1671193; note: nearly all actives have a fitted effect of over 30% in size
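HEK-293-SNCA-luc cells (1500/well) plated 24 h, then exposed 24 h to a dilution series; GF-AFC added 30 min at 37C, fluorescence 405/540 nm; normalised to medium-only and DMSO wells, Hill fit.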
3T3 cytotox: cytotoxic compounds in NIH 3T3 cells; Potency, µM (titrated, usually from 96.7 µM), usual class: inhibitors; AID 1345082; actives 4.3% (n = 94,000); NIH 3T3 viability, CellTiter-Glo ATP luminescence, 48-72 h; note: nearly all actives have a fitted effect of over 55% in size
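NIH 3T3 cells at 400 cells/well received 23 nL of compound by pintool and were incubated 48 or 72 h at 37 °C. Viability was read as ATP-coupled CellTiter-Glo luminescence.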
Luciferase inh: inhibitors of firefly (Photinus pyralis) luciferase; actives 2.5% (n = 76,000); P08659; purified P. pyralis luciferase, luminescence, biochemical; Potency, µM (doses to about 115 µM), hits mostly inhibitors; note: nearly all actives have a fitted effect of over 65% in size
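Purified P. pyralis luciferase (10nM final) in 50mM Tris acetate pH 7.5, 10mM Mg acetate, 0.01% Tween-20, 0.05% BSA with 10uM D-luciferin and 10uM ATP. Compounds titrated qHTS. Luminescence imaged on CCD.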
HEK293 tox: kills HEK 293 cells. HEK 293 viability, ATP luminescence (CellTiter-Glo), 48-72 h. actives 6.6% (n = 94,000). Potency, µM (series often up to 115 µM), hits mostly inhibitors. AID 1345083; note: nearly all actives have a fitted effect of over 60% in size
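HEK 293 seeded at 250 cells/well receive compound via pintool. After 48 or 72 hr at 37 degree Celsius, 5% CO2 and 95% humidity, CellTiter-Glo is dispensed and luminescence read following 10 min at room temperature.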
SNCA expr inh: SNCA gene expression inhibition; HEK-293 SNCA-luciferase knock-in, luminescence, 24 h; Potency, µM (top dose mostly 57.2 µM), usual class: inhibitors; actives 0.17% (n = 140,000); AID 1671194; note: nearly all actives have a fitted effect of over 45% in size
hNpr1 antagonist: human Npr1 receptor antagonism. P16066. actives 1.6% (n = 76,000). HEK293 hNpr1 GloSensor cGMP, ANP-stimulated luminescence. Potency, µM (titrated, usually from 46.3 µM), usual class: inhibitors; calls by dose curve; note: nearly all actives have a fitted effect of over 60% in size
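HEK293 cells stably expressing human Npr1 and cGMP GloSensor pGS-40F, loaded 2 h with 2% GloSensor reagent, given compound 30 min at room temperature. Luminescence read before and 20 min after 0.1 nM hNppA.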
Of the large screens only hits and unclear results are named; the others gave an inactive call. Sampled rows, rich in hits. Any-hit rate of the full collection: about 7.4%. Unless noted, calls come from the whole dose curve; as a rule, active = well fitted curve in the direction sought with a large enough effect; inconclusive = small, poorly fitted or top-dose-only effect, or another doubt; inactive = no such curve, though single readings can be large; an effect the other way counts as inactive or inconclusive.

COc1ccc(CN2CCCC3(C2)C(=NC2CCCCC2)NC(=O)N3c2cc(F)cc(F)c2)cc1 (stereo not given)	HEK293 viab inconclusive, 3T3 cytotox inconclusive, HEK293 tox 44.7µM, SNCA expr inh inconclusive (no result: Luciferase inh, hNpr1 antagonist)
CCc1ccc(-n2nc(CO)c(C(=O)NCC(c3ccccc3)c3ccccc3)n2)cc1	none (no result: 3T3 cytotox, Luciferase inh, HEK293 tox, hNpr1 antagonist)
CN(C)CCNc1cc2c(cn1)NCCN(Cc1ccccc1)C2	3T3 cytotox inconclusive, HEK293 tox inconclusive
COC(=O)c1ccc2nc(C[C@@H]3C[C@@H](C(C)C)[C@H](CNCc4ccccc4F)C=C3C)[nH]c2c1	3T3 cytotox 22µM, HEK293 tox inconclusive
COc1ccc2cc1Nc1ccc(cc1)C[C@H](NCC1CC1)C(=O)N(C)[C@@H](C(=O)NCc1ccccc1)C2	HEK293 tox inconclusive
Cc1cc(NC(=O)C2CCN(C(=O)c3ncn4c3COC(c3ccc(F)cc3)C4)CC2)ccc1Cl (stereo not given)	3T3 cytotox inconclusive, Luciferase inh 40µM
COC(=O)[C@H]1[C@H]2C[C@H]3c4[nH]c5ccccc5c4CCN3C[C@H]2CC[C@@H]1O	none (no result: 3T3 cytotox, Luciferase inh, HEK293 tox, hNpr1 antagonist)
Cc1onc(-c2cnn(C)c2NCc2ccc(C#N)cc2)c1C(=O)N(C)c1cccnc1	3T3 cytotox inconclusive
COc1cccc(N2C(=O)NC(=NC3CCCCC3)C23CCN(C(=O)c2ccccc2)C3)c1 (stereo not given)	HEK293 tox inconclusive
COc1ccc(C(=O)N2C[C@@H](Oc3cccnc3)C[C@H]2C(=O)NC2CC2)c(OC)c1	none
C[C@@H]1CN(c2ccc3nnc(-c4ccccn4)n3n2)C[C@H](C)O1	3T3 cytotox 79µM, HEK293 tox inconclusive, SNCA expr inh inconclusive
O=C(CCc1ccccc1)N1CCc2c([nH]c3ccccc23)C1c1ccc(F)cc1 (stereo not given)	none (no result: 3T3 cytotox, Luciferase inh, HEK293 tox, hNpr1 antagonist)
Cc1ccc(-c2[nH]ncc2CN2CCN(c3ccc(Cl)cn3)CC2)cc1C	3T3 cytotox inconclusive, HEK293 tox 35.5µM
CC(C)c1cc(C(=O)N2CCn3nc(C(=O)Nc4ccccc4)cc3C2)n[nH]1	3T3 cytotox inconclusive, Luciferase inh inconclusive, HEK293 tox inconclusive, hNpr1 antagonist 13µM
Cc1cc(N2CCC3(CCCN(CC4CCC4)C3=O)C2)nc2ccccc12 (stereo not given)	HEK293 viab inconclusive, 3T3 cytotox inconclusive, HEK293 tox 31.6µM, SNCA expr inh inconclusive
CCCNC(=O)Cc1ccc(N(Cc2ccc(F)cc2)C(=O)c2ccco2)cc1	3T3 cytotox inconclusive, HEK293 tox 89.1µM
CC(C)N1CCN(C(=O)C2Cn3cccc3C(=O)N2Cc2cccnc2)CC1 (stereo not given)	none
O=C(COc1ccccc1)NC[C@H]1O[C@H](Cc2cc(-c3ccccc3)on2)CC[C@@H]1O	3T3 cytotox inconclusive, HEK293 tox inconclusive
O=C(c1ccc2nnc(-c3ccc(Cl)cc3)n2c1)N1CCN(Cc2ccccc2)CC1	3T3 cytotox 28.2µM, HEK293 tox 25.1µM, SNCA expr inh inconclusive (no result: Luciferase inh, hNpr1 antagonist)
CCOc1ccccc1CNC(=O)c1cc2n(n1)CC(c1ccc(Cl)cc1)OC2 (stereo not given)	HEK293 viab inconclusive, 3T3 cytotox inconclusive, HEK293 tox 25µM, SNCA expr inh inconclusive
CCc1[nH]c2ccc(CNC(=O)Cc3cnc4c(C)cccn34)cc2c1C	HEK293 viab inconclusive, 3T3 cytotox inconclusive, Luciferase inh inconclusive, HEK293 tox inconclusive, hNpr1 antagonist 7.1µM
CC(=O)N1CCC(N[C@@H]2CC[C@@H]2NC(=O)CCn2nnc3ccccc32)CC1	none
CN(c1cc(=O)c2ccnc(Nc3ccn(C)n3)c2o1)C1CCOCC1	3T3 cytotox inconclusive
O=C(NCc1ccccn1)c1nc2cccnc2n(CCc2ccccc2)c1=O	HEK293 tox inconclusive (no result: Luciferase inh, hNpr1 antagonist)
Cc1nn2c(c1-c1ccccc1C(C)C)N(C(=O)C1CCOCC1)CCC2	3T3 cytotox inconclusive, HEK293 tox inconclusive
O=C(O)c1ccc2c(c1)nc(Nc1cccc(Cl)c1)c1ccncc12	SNCA expr inh inconclusive (no result: 3T3 cytotox, Luciferase inh, HEK293 tox, hNpr1 antagonist)
O[C@H]1[C@H](NCc2ccc(F)cc2)[C@H]2CO[C@H](O2)[C@@H]1Oc1ccccc1	none
O=C(NCCc1ccc(F)cc1)C1CCCCN1Cc1ccc(-c2cccs2)cc1 (stereo not given)	3T3 cytotox inconclusive, HEK293 tox 22µM, SNCA expr inh inconclusive (no result: Luciferase inh, hNpr1 antagonist)
CC(C)C(C#N)O[C@@H]1O[C@H](CO[C@@H]2OC[C@](O)(CO)[C@H]2O)[C@@H](O)[C@H](O)[C@H]1O (stereo not given in full)	none (no result: 3T3 cytotox, Luciferase inh, HEK293 tox, SNCA expr inh, hNpr1 antagonist)
COc1ccc(-c2cn3c(n2)CO[C@@H](CNC(C)=O)C3)cc1	Luciferase inh 44.7µM
CCCCNC(=O)CC(c1cccc2c1OCO2)c1c[nH]c2c(CC)cccc12 (stereo not given)	3T3 cytotox inconclusive, HEK293 tox 45µM
Cc1ccc(OCC(=O)c2ccc3c(c2)N(CCCC(=O)N2CCOCC2)C(=O)CO3)c(Cl)c1	Luciferase inh inconclusive
COc1ncc(-c2nccc3c(=O)cc(N(C)c4ccccc4)oc23)cn1	3T3 cytotox 31.6µM
O=C(NCc1ccc(F)cc1)C1CCc2nnc(C3CC3)n21 (stereo not given)	none (no result: Luciferase inh, hNpr1 antagonist)
COCCNC(=O)c1ccc(-c2ccc(N3CCCCCC3)nc2)cc1	3T3 cytotox inconclusive, Luciferase inh inconclusive, HEK293 tox inconclusive
Cc1ccc(NC(=O)C2CCN(C(=O)c3ncn4c3COC(c3ccc(F)cc3)C4)CC2)c(Cl)c1 (stereo not given)	Luciferase inh 25µM
CC(C)Cn1c(=O)c(C(=O)NCc2ccc3c(c2)OCO3)nc2cccnc21	HEK293 viab inconclusive, 3T3 cytotox inconclusive, HEK293 tox inconclusive (no result: Luciferase inh, hNpr1 antagonist)
COc1ccc(NC(=O)O[C@@H]2CO[C@H]3[C@@H]2OC[C@@H]3NC(=O)COc2ccccc2)cc1	none
CCC(=O)NC1CCN(C(=O)N2CC3CC(C2)[C@H]2CCCC(=O)N2C3)CC1 (stereo not given in full)	none
c1cc(-c2nc3c(c(NCc4cn5c(n4)SCC5)n2)CCNCC3)ccn1	3T3 cytotox inconclusive, HEK293 tox 20µM
COCC(=O)N[C@H]1C[C@@H](CO)N(Cc2ccc(Br)o2)C1	none
O=C(c1ccccc1)N1CCC2(CC1)N=C(c1cccc(Br)c1)NO2	3T3 cytotox inconclusive, HEK293 tox inconclusive
COc1ccc(CN2C[C@H]3CN(Cc4ccc(S(C)(=O)=O)cc4)CCN3C2=O)cc1	HEK293 tox inconclusive, hNpr1 antagonist inconclusive
Cc1nc(C)c(C(=O)N2CC(Oc3ccc(-c4noc(-c5ccccc5)n4)cc3)C2)s1	HEK293 viab inconclusive, Luciferase inh inconclusive, hNpr1 antagonist inconclusive
